This passage reports Potency results from PubChem BioAssay (NCATS).

Inconclusive results are not listed. Entries that show only a call come without a potency. Activity calls are given as the source filed them. Calls come from the whole dose curve; as a rule, active = well fitted cell-killing curve with a large enough effect; inconclusive = small, poorly fitted or top-dose-only effect, or effect the other way; inactive = no such curve, though single readings can be large or run the other way.
Potency is the fitted concentration of half-maximal effect.

This experiment in a line: Quantitative High-Throughput drug screen in 47 multiple myeloma cell lines against the NCATS MIPE library collection: KMS28PE_JCRB cell viability assay (AID 1918983). Note: nearly all actives have a fitted effect of over 35% in size. The conditions noted are these: KMS28PE multiple myeloma viability, CellTiter-Glo ATP, 48 h; series mostly up to 45.8 µM. The text has this:
PI: Beverly A. Mock Ph.D.
Laboratory of Cancer Biology and Genetics,
Center for Cancer Research, National Cancer Institute,
National Institute of Health, Bethesda, Maryland
Drug resistance and disease progression are common in multiple myeloma (MM) patients, underscoring the need for new therapeutic combinations. […] We hypothesized that effective combinations would reduce MYC expression and enhance p16 activity. […] These preclinical data identify potentially useful drug combinations for evaluation in drug-resistant MM and reveal potential mechanisms of combined drug sensitivity.
Described herein is the primary MIPE qHTS used to cherrypick compounds. Validated compounds were then further tested for potential synergistic activiy.
[1] Peat TJ, Gaikwad SM, Dubois W, Gyabaah-Kessie N, Zhang S, Gorjifard S, Phyo Z, Andres M, Hughitt VK, Simpson RM, Miller MA, Girvin AT, Taylor A, Williams D, D'Antonio N, Zhang Y, Rajagopalan A, Flietner E, Wilson K, Zhang X, Shinn P, Klumpp-Thomas C, McKnight C, Itkin Z, Chen L, Kazandijian D, Zhang J, Michalowski AM, Simmons JK, Keats J, Thomas CJ, Mock BA. Drug combinations identified by high-throughput screening promote cell cycle transition and upregulate Smad pathways in myeloma. Cancer Lett. 2023 Aug 1;568:216284. doi: 10.1016/j.canlet.2023.216284. Epub 2023 Jun 24. PMID: 37356470; PMCID: PMC10408729.
SEQUENCE No. (e.g., 1, 2, 3, etc.); […] (e.g., Cells, Incubation, Reagent, etc.); VALUE and DESCRIPTION.
1; Cells; 5 uL; white, solid bottom 1536-well Greiner assay plate.
2; Compounds; 23 nL; Kalypsis pin tool (Wako USA) equipped with a 1536-well pin head to transfer to the assay plates.
3; Incubation; 48 hours; 37C incubation.
4; Reagent;5uL; CellTiter Glo (Promega).
5; Detector; 425V; Luminescence; Viewlux PerkinElmer.
NOTES (numbers refer to Sequence numbers above)
1. The cell-based screening methods employed in this study were like those previously published. Briefly, the corresponding myeloma cell lines were screened in 1,536-well plates with 500 cells, 5-uL per well for inhibition of cell viability (assessed by measuring ATP levels with CellTiterGlo).
2. NCATS MIPE 4.0 library of approved and investigational drugs were added using the Kalypsis pin tool. Wells treated with DMSO only for 100% viability and media only for 0% viability were used as controls.
3. The assay plates were covered and incubated for 48 hours in a 37C, 5% CO2 incubator with controlled humidity.
4. After 48 hours, CellTilter-GloTM luminescent substrate mix (Promega) reagent was added to the assay plate and plates we incubated for 5 min at room temperature.
5. Signal was measured as median relative luminescence units on a ViewLux (PerkinElmer) multiplate reader.
[1] Heske CM, Davis MI, Baumgart JT, Wilson K, Gormally MV, Chen L, Zhang X, Ceribelli M, Duveau DY, Guha R, Ferrer M, Arnaldez FI, Ji J, Tran HL, Zhang Y, Mendoza A, Helman LJ, Thomas CJ. Matrix Screen Identifies Synergistic Combination of PARP Inhibitors and Nicotinamide Phosphoribosyltransferase (NAMPT) Inhibitors in Ewing Sarcoma. Clin Cancer Res. 2017 Dec 1;23(23):7301-7311. doi: 10.1158/1078-0432.CCR-17-1121. Epub 2017 Sep 12. PMID: 28899971; PMCID: PMC6636827.
(ATP-based viability assays read luminescence as a measure of living cells.)
On to `Cn1c(=O)c(Oc2ccc(F)cc2F)cc2cnc(NC3CCOCC3)nc21`, for which the Potency entry was “inactive”.

`CN1N=C(N)c2cn([C@@H]3O[C@H](COP(=O)(O)O)[C@@H](O)[C@@H]3O)c3ncnc1c23`: the Potency is 0.833 µM (active). The result for `Cc1ccc2c(=O)c3cccc(CC(=O)O)c3oc2c1C` reads “inactive”. In the case of `CC(=O)OCC(=O)[C@@]1(O)CC[C@H]2[C@@H]3CCC4=CC(=O)C=C[C@]4(C)[C@@H]3[C@@H](O)C[C@@]21C` it was “inactive”; in that of `CC=C1C2C=C(C)CC1(N)c1ccc(=O)[nH]c1C2` (stereo not given), “inactive”; in that of `COc1ccc(Cn2ccc3ccc(C(=O)NO)cc32)cc1`, “inactive”.

`CN[C@H]1[C@@H](O[C@@H]2[C@H](O[C@@H]3[C@@H](O)[C@@H](O)[C@@H](N=C(N)N)[C@@H](O)[C@@H]3N=C(N)N)O[C@H](C)[C@@]2(O)C=O)O[C@@H](CO)[C@@H](O)[C@H]1O`: the Potency result was “inactive”. For `C[C@]12CC[C@@H]3c4ccc(O)cc4CC[C@H]3[C@H]1[C@@H](O)[C@@H](O)[C@H]2O`, the Potency result is “inactive”.

`Cc1nn(Cc2ccccc2Cl)c(C)c1CN(C)CC(O)COc1ccc(Cl)cc1` (stereo not given): the Potency was 4.69 µM (active). The result for `O=C1NC(=O)C(c2cnc3ccccn23)=C1c1cn2c3c(cccc13)CN(C(=O)N1CCOCC1)CC2` reads “inactive”; that for `O=C(O)C1=CC(O)C(O)[C@H](O)C1` (stereo not given in full), “inactive”; that for `N#CC(c1ccc(Cl)cc1)c1c(Cl)cc(-n2ncc(=O)[nH]c2=O)cc1Cl` (stereo not given), “inactive”. The result for `CC(C)C[C@@H](N)[C@H](O)C(=O)N[C@H](C(=O)N[C@H](C(=O)N[C@@H](CC(=O)O)C(=O)O)C(C)C)C(C)C` reads “inactive”; that for `Cn1c(=O)c(-c2c(Cl)cccc2Cl)cc2cnc(Nc3cccc(C(=O)O)c3)nc21`, 5.26 µM (active); that for `CCC(C)SSc1ncc[nH]1` (stereo not given), 11.8 µM (active). `CC=C(C(=CC)c1ccc(O)cc1)c1ccc(O)cc1`: the Potency result is “inactive”. Take `CN(C)CCOc1cc(-c2cn[nH]c2)ccc1NC(=O)C1COc2ccccc2O1` (stereo not given): the Potency is 13.2 µM (active). In the case of `Clc1ccc(COC(Cn2ccnc2)c2ccc(Cl)cc2Cl)c(Cl)c1` (stereo not given) it was 18.7 µM (active); in that of `CC(C)C[C@@H](C(=O)N[C@H](C(=O)OC1CCCC1)c1ccccc1)[C@H](O)C(=O)NO`, 23.5 µM (active). The result for `CN(C)CCOc1ccc(C(=C(CCCl)c2ccccc2)c2ccccc2)cc1` reads 26.4 µM (active); that for `OC[C@H]1O[C@@H](Oc2ccc(O)cc2)[C@H](O)[C@@H](O)[C@H]1O`, “inactive”. The result for `CNC(=O)c1cc(Oc2ccc(NC(=O)Nc3ccc(Cl)c(C(F)(F)F)c3)c(F)c2)ccn1` reads 20.9 µM (active); that for `CN1CC(=O)NC1=NC(=O)Nc1cccc(Cl)c1`, “inactive”.

Consider `CC1CCN(c2cc(N3CCN(C)CC3)ccc2NC(=O)c2cc(C#N)c[nH]2)CC1`, for which the Potency was 23.5 µM (active).

In the case of `CN[C@@H](C)[C@H]1[C@H](O)C[C@@]2(C)[C@@H]3CC[C@H]4C(C)(C)[C@@H](NC)CC[C@@]45C[C@@]35CC[C@]12C`, the Potency result was “inactive”. The result for `CCCCOCCOc1nc(-c2ccc(C(=O)O)c(F)c2)sc1C` reads “inactive”. The result for `CN1CCc2c(n(Cc3ccc(C(=O)NO)cc3)c3ccccc23)C1` reads 14.8 µM (active); that for `O=c1[nH]c(=O)n([C@H]2C[C@@H](O)[C@@H](CO)O2)cc1I`, “inactive”.

`CC(C)(C)c1nc(-c2cccc(NS(=O)(=O)c3c(F)cccc3F)c2F)c(-c2ccnc(N)n2)s1`: the Potency result was “inactive”.

Regarding `Cc1cc(OCCCS(C)(=O)=O)cc(C)c1-c1cccc(COc2ccc3c(c2)OC[C@H]3CC(=O)O)c1`, the Potency was 20.9 µM (active). The result for `COc1cc2c(cc1OC)[C@@H]1Cc3ccc(OC)c(OC)c3CN1CC2` reads 20.9 µM (active); that for `NCC1CCC(C(=O)O)CC1` (stereo not given), “inactive”. The result for `CCNC(=O)CCCC=CC[C@@H]1[C@H](C=CC(O)CCc2ccccc2)[C@@H](O)C[C@@H]1O` (stereo not given in full) reads “inactive”; that for `O=C(O)C1=CO[C@@H](O[C@@H]2O[C@H](CO)[C@H](O)[C@H](O)[C@H]2O)[C@@H]2C(CO)=CC[C@H]12`, “inactive”; that for `CCN(CC)CCCCNc1nc2cc(Cl)c(Cl)cc2nc1-c1ccc(-c2cccs2)s1`, 18.7 µM (active). In the case of `O[C@@H](COc1cccc2ncccc12)CN1CCN(C2c3ccccc3[C@@H]3[C@H](c4ccccc42)C3(F)F)CC1` (stereo not given in full) it was 23.5 µM (active); in that of `O=C(O)C1=NC(C(=O)O)CC(C=CN2c3cc(O)c(OC4OC(CO)C(O)C(O)C4O)cc3CC2C(=O)O)=C1` (stereo not given), “inactive”. Take `CO[C@H]1/C=C\O[C@@]2(C)Oc3c(C)c(O)c4c(O)c(c(C=NN5CCN(C6CCCC6)CC5)c(O)c4c3C2=O)NC(=O)C(C)=CC=C[C@H](C)[C@H](O)[C@@H](C)[C@@H](O)[C@@H](C)[C@H](OC(C)=O)[C@H]1C`: the Potency was 0.418 µM (active). In the case of `Cc1cnc(-c2cc(N3CCN(C(=O)CCS(C)(=O)=O)CC3)ncc2Cl)c(C)c1` it was “inactive”; in that of `C=C[C@@H]1CN2CCC1C[C@@H]2C(O)c1ccnc2ccc(OC)cc12` (stereo not given in full), 16.6 µM (active).
